Results reported in PubChem BioAssay AID1347074 (Center for Chemical Genomics, University of Michigan, 2019).
Screen size: about 47,000 compounds; about 2,800 (6%) were called active. Only a selection was taken, and actives are over-represented in it overall. Values without a mark were called inactive. Cut-off read from the data, not from the text of the source: active = z-score above about 3 (passing the limit was not always enough); inactive = the rest.

Biological target: Endoribonuclease Dicer (Homo sapiens) (UniProt Q9UPY3)
Sequence (Q9UPY3 whole entry, looked up): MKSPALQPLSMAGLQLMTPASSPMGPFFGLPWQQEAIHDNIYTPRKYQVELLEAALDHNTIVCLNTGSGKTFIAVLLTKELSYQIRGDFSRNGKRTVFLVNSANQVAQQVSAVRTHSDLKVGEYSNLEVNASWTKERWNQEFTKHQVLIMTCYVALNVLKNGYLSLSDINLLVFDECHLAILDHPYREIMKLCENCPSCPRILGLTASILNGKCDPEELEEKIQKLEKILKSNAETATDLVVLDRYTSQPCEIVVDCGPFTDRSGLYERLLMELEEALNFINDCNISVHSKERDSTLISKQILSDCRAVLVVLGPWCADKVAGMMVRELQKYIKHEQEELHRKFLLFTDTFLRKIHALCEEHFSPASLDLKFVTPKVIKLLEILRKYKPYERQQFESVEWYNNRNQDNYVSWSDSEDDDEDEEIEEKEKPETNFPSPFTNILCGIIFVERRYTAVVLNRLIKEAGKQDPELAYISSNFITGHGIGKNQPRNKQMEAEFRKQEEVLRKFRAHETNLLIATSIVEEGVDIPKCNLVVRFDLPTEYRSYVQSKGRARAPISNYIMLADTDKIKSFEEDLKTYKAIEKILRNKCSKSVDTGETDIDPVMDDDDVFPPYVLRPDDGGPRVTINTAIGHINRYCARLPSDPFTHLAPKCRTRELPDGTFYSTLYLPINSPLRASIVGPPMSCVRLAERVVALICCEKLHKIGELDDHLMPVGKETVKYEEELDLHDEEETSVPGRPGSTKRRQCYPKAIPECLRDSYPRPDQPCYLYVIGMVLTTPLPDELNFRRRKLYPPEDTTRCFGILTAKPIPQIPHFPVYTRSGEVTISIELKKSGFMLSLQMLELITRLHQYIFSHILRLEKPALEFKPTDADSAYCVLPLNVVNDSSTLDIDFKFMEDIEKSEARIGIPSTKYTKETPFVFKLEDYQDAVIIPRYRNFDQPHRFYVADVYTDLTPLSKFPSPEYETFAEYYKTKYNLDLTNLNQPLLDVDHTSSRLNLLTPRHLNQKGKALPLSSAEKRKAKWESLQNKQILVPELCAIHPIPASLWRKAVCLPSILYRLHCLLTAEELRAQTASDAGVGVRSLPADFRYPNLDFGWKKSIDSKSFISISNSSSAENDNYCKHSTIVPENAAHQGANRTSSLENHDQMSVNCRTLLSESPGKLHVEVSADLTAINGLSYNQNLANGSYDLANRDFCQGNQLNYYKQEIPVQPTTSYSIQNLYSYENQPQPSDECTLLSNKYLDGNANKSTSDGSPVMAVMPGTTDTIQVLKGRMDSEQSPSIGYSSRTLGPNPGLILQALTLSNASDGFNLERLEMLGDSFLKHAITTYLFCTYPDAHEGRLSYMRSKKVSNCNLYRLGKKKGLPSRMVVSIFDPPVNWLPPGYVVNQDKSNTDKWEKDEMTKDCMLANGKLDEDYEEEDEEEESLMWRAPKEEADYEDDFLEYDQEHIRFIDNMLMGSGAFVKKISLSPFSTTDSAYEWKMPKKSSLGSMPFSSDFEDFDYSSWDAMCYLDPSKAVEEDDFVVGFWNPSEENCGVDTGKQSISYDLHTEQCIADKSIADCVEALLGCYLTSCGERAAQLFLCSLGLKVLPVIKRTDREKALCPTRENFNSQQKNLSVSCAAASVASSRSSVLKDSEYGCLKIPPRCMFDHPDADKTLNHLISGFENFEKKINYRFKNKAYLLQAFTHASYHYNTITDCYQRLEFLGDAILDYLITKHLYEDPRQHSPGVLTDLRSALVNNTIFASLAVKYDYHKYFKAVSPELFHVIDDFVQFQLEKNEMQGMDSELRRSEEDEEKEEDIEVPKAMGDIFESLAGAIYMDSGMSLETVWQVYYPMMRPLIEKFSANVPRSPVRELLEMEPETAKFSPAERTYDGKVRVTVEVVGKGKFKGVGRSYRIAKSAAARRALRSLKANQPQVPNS
Assay: Dicer cleavage of pre-miR-21 blockers – biochemical, cat-ELCCA, chemiluminescence, primary screen (AID 1347074);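 note: plate controls were vehicle for no effect and no enzyme for full effect; higher signal means more uncleaved substrate so more Dicer inhibition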
Conditions: cat-ELCCA pre-miR-21 Dicer processing, at 25 µM, hits give high values

Compared with `c1ccc(Nc2nc(-c3ccncc3)cs2)nc1`, `COCCCNc1nc(-c2ccccc2)cs1` is lower in z-score: 2.79 for the first, 1.18 for the second.

Compared with `CC(C)(C)NC(=S)Nc1ccc(F)c(Cl)c1`, `CC(C)(C)NC(=O)c1nn2c(C(F)(F)F)cc(-c3ccccc3)nc2c1Cl` is lower in z-score: 16.8 for the first, -0.55 for the second.

Going from `CC1(C)N=C(N)N=C(N)N1c1ccccc1C(F)(F)F` to `CSC(=Nc1ccccc1C(F)(F)F)N1CCCC1`, the z-score rises from 1.59 to 1.69.

First: CCOC(=O)Cc1csc(NC(=O)Nc2cccc3ccccc23)n1
Second: CCc1ccnc(NC(=O)Nc2ccc(OCc3ccccc3)cc2)c1
The z-score of the first is higher: 6.9 for the first, 0.13 for the second.

Going from `Cn1nc(-c2ccc(Cl)cc2)[nH]c1=O` to `Cc1nc(-c2ccc(C(F)(F)F)cc2)[nH]c(=O)c1Oc1ccc(Cl)cc1Cl`, the z-score rises from -1.42 to 0.23.

First: COC(=O)c1ccc([C@@H]2Nc3ccc(F)cc3[C@@H]3C=CC[C@@H]32)cc1
Second: O=S(=O)(c1ccc(C2Nc3ccc(Cl)cc3C3C=CCC32)cc1)N1CCOCC1 (stereo not given)
The z-score of the first is higher: 0.68 for the first, -0.43 for the second.

Going from `CSC(=NCc1ccco1)Nc1ccc(Cl)cc1` to `O=C(O/N=C(/Cc1ccccc1)C(F)(F)F)c1ccc(Cl)cc1`, the z-score falls from 2.16 to -0.11.

Compared with `c1ccc(-c2cc(-c3ccccc3)[nH]n2)cc1`, `Nc1cc(-c2ccccc2)nn1-c1ccccc1` is lower in z-score: 0.74 for the first, -0.41 for the second.

Compared with `O=C(O)CCc1nc2ccccc2[nH]c1=O`, `O=C(Nc1nc2ccsc2c(=O)s1)c1ccccc1` is higher in z-score: -2.59 for the first, -0.44 for the second.

Going from `COc1cccc(OC)c1C(=O)NC(=O)Nc1c(C)cc(Br)cc1C` to `CCOC(=O)C(C)Oc1ccc2c(=O)c(-c3ccc(OC)c(OC)c3)c(C(F)(F)F)oc2c1` (stereo not given), the z-score rises from -0.89 to 0.03.

First: CN(C)/C=C/c1nnnn1-c1ccc(Br)cc1
Second: CSc1nnc(/N=C/c2ccccc2O)s1
The z-score of the first is higher: 2.13 for the first, 0.16 for the second.

First: NNC(=O)c1cnn(-c2ccccc2)c1C(F)(F)F
Second: O=C(Nc1ccccc1)Nc1ccc(C(F)(F)F)cn1
The z-score of the first is lower: -1.32 for the first, 0.31 for the second.

Compared with `Cc1cc(NC(=O)Nc2ccccc2)n(-c2ccccc2)n1`, `Cc1ccc(NC(=O)Nc2cc(-c3ccccc3)nn2C)cc1Cl` is higher in z-score: -0.46 for the first, 0.04 for the second.

First: CCc1ncc(C(O)c2ccccc2)n1C (stereo not given)
Second: CCn1nc(C)cc1-c1n[nH]c(=S)n1-c1ccccc1
The z-score of the first is higher: -0.48 for the first, -0.98 for the second.

Compared with `COCCCn1c2c(c(=O)[nH]c1=O)C(c1ccc(C(=O)O)cc1)C1=C(N2)c2ccccc2C1=O` (stereo not given), `C=CCOc1ccc(C2c3c(oc4ccccc4c3=O)C(=O)N2c2ccc(C)cn2)cc1` (stereo not given) is higher in z-score: -1.05 for the first, 0.29 for the second.

First: COc1cc(C(=O)NCC2CCCO2)c(OC)cc1C(=O)NCC1CCCO1 (stereo not given)
Second: CCOC(=O)c1c(NC(=O)c2sc3nc(C)cc(COC)c3c2N)sc2c1CCCC2
The z-score of the first is higher: 1.74 for the first, -1.64 for the second.

First: Oc1ccccc1-c1nc(/C=C/c2ccc(F)cc2)no1
Second: COc1ccc(/C=C/c2noc(-c3ccccc3O)n2)cc1OC
The z-score of the first is lower: -0.19 for the first, 0.89 for the second.

Going from `CN1c2ccc(Cl)cc2C(C)(C)C12C=Nc1c(ccc3ccccc13)O2` (stereo not given) to `O=S(=O)(c1cc(Cl)ccc1Cl)N1c2ccccc2OC1c1ccc(Cl)c(Cl)c1` (stereo not given), the z-score rises from -0.52 to -0.36.

Going from `OCC(O)Cn1c2ccccc2c2ccccc21` (stereo not given) to `O=C(O)Cc1ccc(-c2ccccc2)cc1`, the z-score rises from -0.45 to -0.37.

First: CCn1c(CN2C(=O)CSc3ccccc32)n[nH]c1=S
Second: Cc1[nH]nc(NCc2ccccc2)c1[N+](=O)[O-]
The z-score of the first is higher: 0.75 for the first, -1.14 for the second.

First: CCOC(=O)c1c(C)nn(-c2ncccc2[N+](=O)[O-])c1C
Second: CCOC(=O)c1sc(N2C(=O)c3oc4ccccc4c(=O)c3C2c2cccs2)nc1C (stereo not given)
The z-score of the first is lower: -0.17 for the first, 1.43 for the second.

First: O=C1CC(c2ccccc2)N(c2ccc(OC(F)(F)F)cc2)C(=S)N1 (stereo not given)
Second: O=C1CC(Cc2ccc(Cl)cc2)C(=O)N1c1ccccc1 (stereo not given)
The z-score of the first is lower: -0.98 for the first, 0.01 for the second.

First: O=C(Nc1ccccc1)O/N=C1\CCSC1
Second: O=C(NCCC(O)C(=O)O)OCc1ccccc1 (stereo not given)
The z-score of the first is higher: 0.99 for the first, -1.43 for the second.

Going from `Cc1ccc(N2C(=O)c3oc4cc(C)c(C)cc4c(=O)c3C2c2ccc(O)cc2)nc1` (stereo not given) to `C=CCOc1cccc(C2c3c(oc4ccccc4c3=O)C(=O)N2c2ccc(C)cn2)c1` (stereo not given), the z-score rises from 0.43 to 0.54.

Going from `O=C1c2oc3ccccc3c(=O)c2C(c2cccc(O)c2)N1Cc1ccccc1` (stereo not given) to `CCCc1nnc(N2C(=O)c3oc4ccc(F)cc4c(=O)c3C2c2ccc(OC)cc2)s1` (stereo not given), the z-score rises from 0.58 to 1.52.

Going from `Cc1nc(N/N=C2\CCCc3ccccc32)sc1C` to `O=C1/C(=C/c2cc(Br)cs2)Cc2ccccc21`, the z-score falls from 0.78 to -0.91.

Going from `O=C(N/C=C/c1ccsc1)Nc1cc(C(F)(F)F)cc(C(F)(F)F)c1` to `CCCC1c2ccsc2CCN1C(=S)Nc1ccccc1C(=O)OC` (stereo not given), the z-score falls from 0.88 to -0.25.

Going from `CCCCC1(C2CC(=O)N(c3ccccc3)C2=O)C(=O)N(c2ccccc2)N(c2ccccc2)C1=O` (stereo not given) to `COC(=O)c1c(C)oc2ccc(N(C(=O)Oc3ccccc3)S(=O)(=O)c3ccccc3)cc12`, the z-score falls from 1.04 to -0.23.

Going from `O=C(C1Sc2nnc(-c3ccccc3)n2NC1c1ccc(F)cc1)N1CCOCC1` (stereo not given) to `Cc1nn2c3c(cnc2c1-c1ccc(F)cc1)C(=O)CC(c1cccc(Cl)c1)C3` (stereo not given), the z-score falls from 2.92 to 0.34.

Compared with `COc1ccc(-c2cc3nccc(-c4cc(F)ccc4O)n3n2)cc1`, `Cc1cc(-c2ccccc2)n2nc(-c3ccccc3)cc2n1` is lower in z-score: 1.88 for the first, 0.87 for the second.

Compared with `CC1CCc2c(sc3ncnc(SC(C)C(=O)O)c23)C1` (stereo not given), `NC(=O)c1c(NC(=O)c2sc3cc(Cl)ccc3c2Cl)sc2c1CCC2` is higher in z-score: -0.91 for the first, 0.57 for the second.

First: CCOC(=O)c1ccc(NC(=S)N(Cc2ccccc2)C(C)C)cc1
Second: CCOC(=O)/C(C#N)=C/N=C(N/N=C(\C)c1cc2ccccc2o1)SC
The z-score of the first is higher: -0.22 for the first, -2.01 for the second.

Compared with `COc1ccc2cccc(OC)c2n1`, `COc1cccc(-c2nc(-c3cc4cc(C)ccc4[nH]c3=O)no2)c1` is higher in z-score: -1.05 for the first, 0.33 for the second.

First: O=C(O)/C=C/C(=O)N1CCN(c2nccc(C(F)(F)F)n2)CC1
Second: NC(=O)CN1C(=O)C(O)(CC(=O)c2ccc3c(c2)CCCC3)c2ccccc21 (stereo not given)
The z-score of the first is higher: 0.2 for the first, -1.03 for the second.

Compared with `O=C(c1cccnc1)N(c1cc2sc(=O)oc2c2ccccc12)S(=O)(=O)c1ccccc1`, `Cc1cc(-c2cccs2)c2c(N)c(C(=O)c3ccccc3)sc2n1` is higher in z-score: -2.86 for the first, 0.82 for the second.

First: Cc1cc(C)c2c(-n3cccc3)c(C(=O)c3ccc(Cl)cc3)sc2n1
Second: Cc1cc(C)c2c(N)c(-c3n[nH]c(=S)n3C)sc2n1
The z-score of the first is higher: -2.32 for the first, -3.29 for the second.

Going from `C#CC(CCN1CCCCC1)(OC)c1ccccc1` (stereo not given) to `Cc1[nH]n(C)c(=O)c1C(=O)c1c(-c2c(Cl)cccc2Cl)noc1C`, the z-score rises from -0.6 to -0.59.

First: NS(=O)(=O)c1ccc2c(c1)OCCO2
Second: Cc1onc(-c2c(Cl)cccc2Cl)c1C(=O)N=S(C)(C)=O
The z-score of the first is lower: -0.87 for the first, 0.49 for the second.

Compared with `Cc1cc(C)cc(Oc2coc3cc(OCC(=O)OC(C)C)ccc3c2=O)c1`, `CCOCc1ccc2oc(C(=O)OCCN(CC)CC)cc2c1` is lower in z-score: 0.93 for the first, 0.17 for the second.

For `Cc1cccc(Nc2nc(-c3ccccc3)cs2)n1`, the z-score was 3.09 (active).
For `CCCCc1c(COC)nc(-c2ccc(Cl)cc2)[nH]c1=O`, the z-score was 3.16 (active).
In the case of `O=C(O)C1Nc2ccc(Cl)cc2C2C=CCC12` (stereo not given), the z-score is reported as 15.4 (active).
With `Nc1cccc(-c2cc(-c3ccccc3)nc(-c3cccc(N)c3)n2)c1` the z-score was 8.06 (active).
In the case of `Nc1c(C(=O)NNC(=S)Nc2ccccc2)cnn1-c1ccccc1`, the z-score is reported as 3.4 (active).
In the case of `Nc1nc(/C=C/c2ccc(O)cc2)nc(-c2ccccc2O)n1`, the z-score is reported as 5.62 (active).
`CC(C)Cn1c(Cn2c3ccccc3c3ccccc32)n[nH]c1=S` was tested, and the z-score was 3.9 (active).
In the case of `Cc1ccc(N2C(=O)c3oc4ccccc4c(=O)c3C2c2cccnc2)nc1` (stereo not given), the z-score is reported as 3.52 (active).
`O=C1c2oc3ccccc3c(=O)c2C(c2cccc(O)c2)N1c1ccccn1` (stereo not given) was tested, and the z-score was 3.7 (active).
For `O=C1CC(NCC2CCCCC2)C(=O)N1c1ccccc1` (stereo not given), the z-score was 3.63 (active).
For `Cc1ccc(-c2cc3nccc(-c4ccccc4O)n3n2)cc1`, the z-score was 3.02 (active).
With `CC(C)(C)OC(=O)NCC(=O)OCc1ccc(CC(=O)O)cc1` the z-score was 3.04 (active).
With `O=C(c1cccnc1)N(c1ccc2oc(=O)sc2c1)S(=O)(=O)c1ccccc1` the z-score was 3.74 (active).
`COc1ccc(S(=O)(=O)N(C(=O)c2ccncc2)c2ccc3oc(=O)sc3c2)cc1OC` was tested, and the z-score was 3.3 (active).
`CCCCC(=O)N(c1ccc2oc(=O)sc2c1)S(=O)(=O)c1ccc(F)cc1` was tested, and the z-score was 3.38 (active).
For `CSC(=Nc1cc(C(F)(F)F)cc(C(F)(F)F)c1)N1CCCCC1`, the z-score was 5.99 (active).
In the case of `Oc1ccccc1C=NCCCN=Cc1ccccc1O`, the z-score is reported as 4.14 (active).
In the case of `Nc1c(C(=O)c2ccc(Cl)cc2)sc2nc(-c3cccs3)cc(C(F)(F)F)c12`, the z-score is reported as 4.28 (active).
With `Cc1cc(C)c2c(N)c(C(=O)NNC(=S)Nc3ccccc3)sc2n1` the z-score was 5.62 (active).
With `C(#CCN1CCCCC1)COC(c1ccccc1)c1ccccc1` the z-score was 4.06 (active).
For `Cc1onc(-c2ccccc2Cl)c1C(=O)OCC(=O)c1ccccc1`, the z-score was 4.29 (active).
With `Oc1c(Cl)cc(Cl)c(Cl)c1Cc1c(O)c(Cl)cc(Cl)c1Cl` the z-score was 13.8 (active).
